PrPC surface inh = inhibitors of human cell surface prion protein PrPC, primary screen, cell-based, TR-FRET; Major prion protein (Homo sapiens), P04156; TR-FRET read-out; inhibition, % at 13.8 µM; hit rate 0.43% among 370,000; AID 720596, 2013; in the data active = inhibition above about 24%; also: 0% = median of the test wells and 100% = reference compound wells
GDH-TPI inh = GDH-TPI coupling enzyme inhibitors, primary screen, artefact control for M. tuberculosis FBA inhibitor project, biochemical, absorbance, full deck | GDH-TPI coupled enzyme counterscreen, NADH absorbance | inhibition, % at 4.8 µM | hit rate 1.2% among 360,000; in the data active = inhibition above about 30%;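 also: 0% = DMSO wells and 100% = wells lacking the enzyme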
Mtb FBA inh = Mtb FBA enzyme inhibitors, primary screen, biochemical, fluorescence, strain H37Rv | purified M. tuberculosis FBA, fluorescence read-out | Fructose-bisphosphate aldolase (Mycobacterium tuberculosis (strain ATCC 25618 / H37Rv)), … | AID 588726, 2011 | hit rate 2.3% among 360,000 | inhibition, % at 1 µM; in the data active = inhibition above about 27%;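 also: 0% = vehicle and 100% = reference inhibitor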
Target sequence (P9WQA3 whole entry, looked up): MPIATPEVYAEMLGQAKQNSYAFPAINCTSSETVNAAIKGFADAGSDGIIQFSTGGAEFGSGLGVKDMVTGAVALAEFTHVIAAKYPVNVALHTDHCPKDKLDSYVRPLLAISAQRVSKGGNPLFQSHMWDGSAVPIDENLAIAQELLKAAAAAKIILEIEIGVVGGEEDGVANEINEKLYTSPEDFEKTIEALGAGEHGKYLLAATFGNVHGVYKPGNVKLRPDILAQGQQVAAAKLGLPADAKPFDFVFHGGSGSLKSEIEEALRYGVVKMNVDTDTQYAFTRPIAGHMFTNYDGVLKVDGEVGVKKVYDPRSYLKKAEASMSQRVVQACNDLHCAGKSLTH
SARS 3CLpro inh = SARS-CoV 3CLpro protease inhibitors, primary screen, biochemical, quenched FRET | Replicase polyprotein 1ab (Severe acute respiratory syndrome coronavirus), P0C6X7 | recombinant SARS-CoV 3CLpro, quenched FRET peptide cleavage | inhibition, % at 6 µM | hit rate 0.14% among 290,000 | AID 1706, 2009; in the data active = inhibition above about 12%
Vc quorum ag = inducers of Vibrio cholerae quorum light production without autoinducers, primary screen, BH1578 luxS cqsA deficient, single point | V. cholerae BH1578 lux reporter, luminescence, 6 h | activation, % at 18.7 µM | hit rate 0.16% among 350,000; in the data active = activation mostly above about 9.7%, no sharp cut-off
Active calls of the source: *; i = inactive; x = not tested or not shown; + = active, no number. Most compounds without a hit are left out; they make up all but 3.9% or so of the library.

SMILES	PrPC surface inh	GDH-TPI inh	Mtb FBA inh	SARS 3CLpro inh	Vc quorum ag
CN(C)CCCNC(=O)c1cc(C(=O)c2ccccc2)c[nH]1	-5	2	3	1	-1
COCCN1C(=O)C(=O)/C(=C(/O)c2ccc(S(=O)(=O)N3CCOCC3)cc2)C1c1ccc(O)cc1 (stereo unspecified)	-7	33*	-3	-6	i
Cc1cc(=O)oc(C)c1C(=O)NCCCN1CCN(c2ccc(F)cc2)CC1	-6	40*	-2	-1	1
CC(O)C(NS(=O)(=O)c1ccc2ccccc2c1)C(=O)OCC(=O)Nc1ccccc1OC(F)F (stereo unspecified)	0	-2	0	x	i
COc1cc(C2Nc3ccc4ccccc4c3C3=C2C(=O)CC(C)(C)C3)ccc1OC(C)C(=O)O (stereo unspecified)	-10	4	183*	4	-2
COCCNC(=O)c1ccc(CN2CCOCC2)cc1	-4	0	0	1	0
O=C(O)c1cccc(Cn2c(Cl)c(/C=N/NC(=O)c3ccccc3O)sc2=O)c1	-1	54*	5	-2	0
Cc1ccc(NC(=S)N/N=C/c2ccc(Cl)c([N+](=O)[O-])c2)cc1	-8	33*	-3	0	0
COc1ccc(C)cc1NC(=O)c1nn(C)cc1Br	0	12	3	4	-1
COc1ccc2c(C)c(CCC(=O)NC3CC3)c(=O)oc2c1	-3	25	173*	-4	0
COC(=O)C1=CN(CC2CCCO2)C=C(C(=O)OC)C1c1cccc(O)c1 (stereo unspecified)	-8	3	196*	0	0
COCCn1c(-c2ccc(OC)cc2)c(-c2ccc(OC)cc2)oc1=O	7	-3	131*	10	i
O=C(Nc1nnc(-c2ccncc2)o1)c1cccc(N2C(=O)CCC2=O)c1	-10	38*	5	3	i
N#Cc1nc(-c2ccco2)oc1N1CCN(c2cccc(Cl)c2)CC1	-1	8	3	0	i
CC(C)N(CCNS(=O)(=O)c1ccc(Cl)cc1)C(C)C	-4	21	2	-3	0
CCOC(=O)C(C(=O)OCC)C1N=C(N)N=C2Oc3ccccc3N21 (stereo unspecified)	7	49*	5	0	-2
COc1cc(C(=O)OCC(=O)Nc2ccc(N3CCOCC3)cc2)ccc1OCC(C)C	2	11	-2	x	-3
CCOC(=O)c1cnc2c(OC)cccc2c1Nc1ccc2c(c1)OCCO2	8	11	-2	1	0
O=C(NC1CC1)c1cc(-c2ccco2)nc2ccccc12	x	12	63*	1	-1
CO[C@H]1C=CO[C@@]2(C)Oc3c(C)c(O)c4c(O)c(c(C=NN5CCN(C)CC5)c(O)c4c3C2=O)NC(=O)C(C)=CC=C[C@H](C)[C@H](O)[C@@H](C)[C@@H](O)[C@@H](C)[C@H](OC(C)=O)[C@@H]1C	-22	40*	-13	1	i
Nc1ccc(-c2nc3ccc([N+](=O)[O-])cc3[nH]2)cc1	-19	22	2	-10	i
CC(C)CNc1oc(-c2ccc(F)cc2)nc1C#N	3	14	128*	-4	0
Cc1cc(C)c2nc(NNC(=O)c3ccc(S(=O)(=O)N4CCc5ccccc5C4)cc3)sc2c1	21	3	2	3	0
CCC(=O)/C=C1/Sc2ccc(OC)cc2N1CCO	6	12	-7	-1	-1
COc1cc(OC)cc(C(=O)N[C@H](C(=O)NC2CCCc3ccccc32)C(C)C)c1 (stereo partly specified)	5	-8	-1	x	1
SMILES	PrPC surface inh	GDH-TPI inh	Mtb FBA inh	SARS 3CLpro inh	Vc quorum ag
CCOC(=O)Nc1ccc2c(COC(=O)CNS(=O)(=O)c3cccc(Br)c3)cc(=O)oc2c1	-3	9	155*	-3	1
CC(C)CCNc1nc(N)c([N+](=O)[O-])c(NCCO)n1	-13	50*	3	-3	0
COc1cccc(/C=N/Nc2ncnc3scc(-c4ccccc4)c23)c1O	3	32*	5	2	0
COc1cccc(Oc2c(C)oc3c(CN4CCCCC4)c(O)ccc3c2=O)c1	12	22	179*	0	0
CCN(CC)CCOC(=O)/C=C/c1ccccc1	-2	3	0	6	0
CC1CN(C(=O)Nc2ccc3snnc3c2)c2ccccc21 (stereo unspecified)	3	10	5	4	i
O=C(/C=C/N1CCOCC1)c1ccc(-c2ccccc2)cc1	x	38*	-5	2	i
Cc1c(OCC(=O)NCCN2CCOCC2)ccc2c3c(c(=O)oc12)CCC3	4	9	15	5	-5
CN(C)/C=C/c1onc(-c2ccccc2Cl)c1C#N	-4	43*	-2	-1	0
O=c1c(-c2nc3ccccc3s2)cccn1Cc1ccc(Cl)cc1	-5	10	142*	2	0

Compound activity (PubChem)
